# ChEMBL document CHEMBL1961873, “Compounds: GSK PKIS; Assays: Nanosyn kinase panel” (2012)
# Target: Serine/threonine-protein kinase MARK2 (Homo sapiens) (UniProt Q7KZI7)
# Conditions: at 1 µM
# Chain of Serine/threonine-protein kinase MARK2 (Homo sapiens) (Q7KZI7 whole entry): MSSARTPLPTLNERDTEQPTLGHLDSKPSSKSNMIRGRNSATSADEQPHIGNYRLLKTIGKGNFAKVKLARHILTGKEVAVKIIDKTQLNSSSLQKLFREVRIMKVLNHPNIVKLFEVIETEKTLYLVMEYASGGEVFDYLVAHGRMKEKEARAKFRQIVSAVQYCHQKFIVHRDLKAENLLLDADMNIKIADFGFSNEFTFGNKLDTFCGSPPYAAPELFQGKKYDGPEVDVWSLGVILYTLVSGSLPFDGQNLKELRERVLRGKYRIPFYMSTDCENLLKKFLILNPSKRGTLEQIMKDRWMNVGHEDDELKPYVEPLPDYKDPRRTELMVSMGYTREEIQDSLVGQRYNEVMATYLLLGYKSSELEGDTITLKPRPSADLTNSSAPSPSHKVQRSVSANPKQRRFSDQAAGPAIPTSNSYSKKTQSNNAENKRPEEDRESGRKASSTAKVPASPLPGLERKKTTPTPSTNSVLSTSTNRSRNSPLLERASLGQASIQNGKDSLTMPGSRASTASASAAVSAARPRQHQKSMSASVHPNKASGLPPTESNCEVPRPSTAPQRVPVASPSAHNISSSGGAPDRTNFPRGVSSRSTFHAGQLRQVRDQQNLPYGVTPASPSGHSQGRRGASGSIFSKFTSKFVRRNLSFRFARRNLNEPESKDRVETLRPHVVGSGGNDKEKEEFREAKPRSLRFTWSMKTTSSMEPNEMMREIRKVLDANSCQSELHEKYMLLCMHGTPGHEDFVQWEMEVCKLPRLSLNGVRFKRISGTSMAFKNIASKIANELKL
row,SMILES,inhibition [%]
1,COc1cc(C=NNc2ncnc3c2cnn3Cc2ccccc2)ccc1O,4.82
2,CCn1c(-c2nonc2N)nc2c(C#CCN)ncc(OCCCN)c21,10.1
3,CCn1c(-c2nonc2N)nc2c(C#CC(C)(C)O)nc(O[C@@H](CN)c3ccccc3)cc21,90.5
4,NS(=O)(=O)c1ccc(N/C=C2\C(=O)Nc3ccc4ncsc4c32)cc1,34.6
5,NC(=O)c1sc(-n2cnc3cc(C(F)(F)F)ccc32)cc1OCc1ccccc1Br,2.11
6,Cc1cc(-c2ccco2)cc(C)c1/C=C/c1cncc(-c2nn[nH]n2)c1,-0.28
7,Nc1nonc1-c1nc2cnccc2n1C1CCCCC1,21.9
8,COc1cccc(-n2ncc3c(N/N=C/c4ccncc4)ncnc32)c1,2.54
9,COc1cc2c(cc1Nc1nc(Nc3ccsc3C(N)=O)c3cc[nH]c3n1)N(C(=O)CN(C)C)CCC2,5.44
10,CCn1c(-c2nonc2N)nc2c(C#CC(C)(C)O)ncc(OC[C@@H]3CCCN3)c21,51.9
11,CCn1c(-c2nonc2N)nc2c(C#CC(C)(C)O)ncc(OCC3CCNCC3)c21,46.5
12,COc1cccc(COc2cc(-n3cnc4ccccc43)sc2C(N)=O)c1,-1.4
13,Fc1ccc(-c2ncn(C3CCNCC3)c2-c2ccnc(Oc3ccccc3)n2)cc1,-1.83
14,NS(=O)(=O)c1ccc(-c2ccc3c(NC(=O)C4CC4)n[nH]c3c2)cc1,2.59

# Target: PAS domain-containing serine/threonine-protein kinase (Homo sapiens) (UniProt Q96RG2)
# Conditions: at 0.1 µM
# Chain of PAS domain-containing serine/threonine-protein kinase (Homo sapiens) (Q96RG2 whole entry, the tested form may be a part): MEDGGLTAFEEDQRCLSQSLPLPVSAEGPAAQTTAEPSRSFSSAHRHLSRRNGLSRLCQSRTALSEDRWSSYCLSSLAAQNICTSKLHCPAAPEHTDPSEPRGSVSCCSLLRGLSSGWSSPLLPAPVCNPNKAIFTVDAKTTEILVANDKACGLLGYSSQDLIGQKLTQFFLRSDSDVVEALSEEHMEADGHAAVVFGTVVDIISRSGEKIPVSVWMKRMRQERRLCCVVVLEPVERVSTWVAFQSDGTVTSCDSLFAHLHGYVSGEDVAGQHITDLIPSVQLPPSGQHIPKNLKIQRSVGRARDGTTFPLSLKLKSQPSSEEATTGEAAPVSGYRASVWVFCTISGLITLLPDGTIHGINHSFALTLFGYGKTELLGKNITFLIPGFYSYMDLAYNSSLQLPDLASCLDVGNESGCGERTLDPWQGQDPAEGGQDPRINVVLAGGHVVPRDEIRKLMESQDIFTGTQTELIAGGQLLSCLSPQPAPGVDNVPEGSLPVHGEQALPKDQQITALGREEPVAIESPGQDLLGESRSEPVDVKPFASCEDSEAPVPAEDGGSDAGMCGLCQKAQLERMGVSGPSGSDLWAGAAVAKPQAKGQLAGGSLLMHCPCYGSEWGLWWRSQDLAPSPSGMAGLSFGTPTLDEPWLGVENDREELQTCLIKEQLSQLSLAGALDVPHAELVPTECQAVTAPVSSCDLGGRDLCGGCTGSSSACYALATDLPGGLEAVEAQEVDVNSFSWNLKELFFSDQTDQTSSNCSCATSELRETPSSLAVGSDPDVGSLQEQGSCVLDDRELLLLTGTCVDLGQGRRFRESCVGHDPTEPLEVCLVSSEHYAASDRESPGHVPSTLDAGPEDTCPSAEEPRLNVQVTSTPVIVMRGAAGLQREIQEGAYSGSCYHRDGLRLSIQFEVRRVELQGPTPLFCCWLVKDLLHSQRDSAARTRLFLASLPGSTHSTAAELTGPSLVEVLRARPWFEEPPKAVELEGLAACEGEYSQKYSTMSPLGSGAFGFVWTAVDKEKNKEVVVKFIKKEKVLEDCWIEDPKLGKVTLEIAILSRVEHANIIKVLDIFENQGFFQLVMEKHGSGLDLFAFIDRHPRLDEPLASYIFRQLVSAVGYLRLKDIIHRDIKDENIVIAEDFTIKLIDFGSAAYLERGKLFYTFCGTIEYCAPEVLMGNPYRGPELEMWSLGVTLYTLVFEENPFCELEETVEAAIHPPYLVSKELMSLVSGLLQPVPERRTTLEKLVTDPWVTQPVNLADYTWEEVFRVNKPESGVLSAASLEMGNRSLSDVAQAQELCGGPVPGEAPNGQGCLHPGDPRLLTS
row,SMILES,inhibition [%]
1,COc1cc(C=NNc2ncnc3c2cnn3Cc2ccccc2)ccc1O,-0.31
2,CCn1c(-c2nonc2N)nc2c(C#CCN)ncc(OCCCN)c21,1.4
3,CCn1c(-c2nonc2N)nc2c(C#CC(C)(C)O)nc(O[C@@H](CN)c3ccccc3)cc21,0.53
4,NS(=O)(=O)c1ccc(N/C=C2\C(=O)Nc3ccc4ncsc4c32)cc1,-0.28
5,NC(=O)c1sc(-n2cnc3cc(C(F)(F)F)ccc32)cc1OCc1ccccc1Br,1.33
6,Cc1cc(-c2ccco2)cc(C)c1/C=C/c1cncc(-c2nn[nH]n2)c1,1.32
7,Nc1nonc1-c1nc2cnccc2n1C1CCCCC1,1.01
8,COc1cccc(-n2ncc3c(N/N=C/c4ccncc4)ncnc32)c1,0.3
9,COc1cc2c(cc1Nc1nc(Nc3ccsc3C(N)=O)c3cc[nH]c3n1)N(C(=O)CN(C)C)CCC2,0.93
10,CCn1c(-c2nonc2N)nc2c(C#CC(C)(C)O)ncc(OC[C@@H]3CCCN3)c21,0.57
11,CCn1c(-c2nonc2N)nc2c(C#CC(C)(C)O)ncc(OCC3CCNCC3)c21,0.98
12,COc1cccc(COc2cc(-n3cnc4ccccc43)sc2C(N)=O)c1,1.11
13,Fc1ccc(-c2ncn(C3CCNCC3)c2-c2ccnc(Oc3ccccc3)n2)cc1,0.55
14,NS(=O)(=O)c1ccc(-c2ccc3c(NC(=O)C4CC4)n[nH]c3c2)cc1,0.57
